Screens (PubChem)
TGFb inhibitor: inhibitors of TGF-b signaling. HepG2 CAGA-GFP TGF-b/SMAD3 reporter, GFP fluorescence, 18 h; TGF-beta stimulated, 500 pg/mL final. AID 588855. Potency, µM (top dose mostly 46.1 µM), without a hit: at the top dose activity, negative = inhibition, usual class: inhibitors. actives 1.2% (n = 410,000); note: % is set by controls: 0 for no effect and ±100 for the full control effect; nearly all actives have a fitted effect of over 65% in size
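TGF-beta reporter screen: HEPG2 CAGA-GFP, 1% FBS, 500 pg/mL TGF-beta final, 18 h; per-cell GFP summed per well; curves fitted and categorized by class.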
DT40 TDP1 no CPT: qHTS for Inhibitors of human tyrosyl-DNA phosphodiesterase 1 (TDP1): qHTS in cells in absence of CPT | DT40 Tdp1-/- hTDP1 cells, no CPT, ATP luminescence, 48 h | Potency, µM (highest dose often 46.2 µM), for inactives: at the highest dose activity change, negative = growth inhibition, actives largely listed as inhibitors | actives 15% (n = 420,000) | AID 686978, 2013; note: % is set by controls: 0 for no effect and ±100 for the full control effect; nearly all actives have a fitted effect of over 55% in size
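Camptothecin absent (DMSO only). Human TDP1-complemented DT40 knockout cells, 400 cells/well, 37 °C for minimum 48 hr; ATP measured via CellTiter-Glo, 30 min dark incubation, luminescence.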
HepG2 tox: counter-screen for TGF-b inhibitors: cytotoxicity in HepG2 cells; Potency, µM (doses to about 46.1 µM), for inactives: at the top dose activity change, negative = cytotoxicity, actives largely listed as cytotoxic; HepG2 CAGA-GFP viability, ATP luminescence, 18 h; actives 0.76% (n = 410,000)
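CellTiter-Glo luminescence gave cytotoxicity after 18 hours at 37 degrees C. The cells were HepG2 CAGA-GFP in 1% FBS DMEM, stimulated with 500 pg/mL TGF-beta after compound addition. %Activity was normalised to no-cell wells (complete cell-killing) and DMSO (no toxicity), and curves were fitted and classified.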
DT40 TDP1 CPT: growth inhibition of DT40 Tdp1-/-;hTDP1 cells with camptothecin (screen for TDP1 inhibitors) | chicken DT40 Tdp1-/-;hTDP1 cells + 20 nM CPT, ATP luminescence, 48 h | Potency, µM (doses to about 46.2 µM), inactives show at the top dose activity change, negative = growth inhibition, hits mostly inhibitors | actives 12% (n = 420,000) | AID 686979; note: % is set by controls: 0 for no effect and ±100 for the full control effect; nearly all actives have a fitted effect of over 55% in size
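Chicken DT40 Tdp1-/- cells complemented with human TDP1, 400 cells/well, exposed to compounds plus 20 nM camptothecin for at least 48 h at 37 C; viability read as ATP content by CellTiter-Glo luminescence.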
HT1080 IDH1KD tx: kills HT-1080 cells with IDH1 knockdown. HT-1080 IDH1 knockdown viability, ATP luminescence, 48 h. Potency, µM (highest dose often 46.1 µM), without a hit: at the highest dose activity, negative = toxicity, usual class: cytotoxic. actives 2% (n = 360,000). AID 686971;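 note: 0% = DMSO wells and -100% = cell-free medium wells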
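After a 2 h attachment period, IDH1KD HT-1080 cells took pin-transferred compound for 48 h at 37 °C; ATP-based luminescence after 10 min room-temperature reagent incubation reported viability.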
HT1080-NT tox: kills 2HG-producing HT-1080-NT fibrosarcoma cells. HT-1080-NT fibrosarcoma viability, CellTiter-Glo ATP luminescence, 48 h. Potency, µM (series often up to 46.1 µM), for inactives: top-dose activity, negative = less viability, hits mostly cytotoxic. actives 1.6% (n = 360,000). AID 686970;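 note: NT is the 2HG producing partner of a matched IDH1 knockdown line; 0% = DMSO-treated cells and -100% = media-only wells without cells; nearly all actives have a fitted effect of over 55% in size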
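Read-out is CellTiter-Glo luminescence after 10 minutes at room temperature, following 48 hours' compound treatment of HT-1080-NT cells (750 cells/well, RPMI, 5% FBS, 37 degrees C).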
* = called active by the depositor; ? = inconclusive; . = no result given; [ ] = dose if it differs, or a comment. Compounds with a hit are over-represented: about 17% of the library has one in this group of screens. Calls come from the whole dose curve; as a rule, active = well fitted curve in the direction sought with a large enough effect; inconclusive = small, poorly fitted or top-dose-only effect, or another doubt; inactive = no such curve, though single readings can be large; an effect the other way counts as inactive or inconclusive. Potency is the fitted concentration of half-maximal effect.

SMILES	TGFb inhibitor	DT40 TDP1 no CPT	HepG2 tox	DT40 TDP1 CPT	HT1080 IDH1KD tx	HT1080-NT tox
CC(C)CC1C(=O)N(Cc2cn(Cc3ccco3)nn2)CCS(=O)(=O)N1Cc1ccc(-c2ccncc2)cc1 (centres undefined)	5.2%	14.6µM*	-46.2%	20.6µM*	-0.4%	-1.1%
O=C(NC(CO)Cc1ccc([N+](=O)[O-])cc1)C(Cl)Cl (centres undefined)	-10.5%	9.2µM*	-10.8%	16.4µM*	-2.0%	-1.2%
O=C1C=C(c2cc3ccccc3s2)C[C@@H](c2ccc(Cl)cc2)C1	?	?	-5.4%	9.2µM*	-9.5%	-7.7%
COc1ncc(-c2ccc(N3C(c4ccsc4)=Cc4ccc(F)cc4C3CC(C)=O)cc2)cn1 (centres undefined)	.	?	.	?	-3.3%	-0.4%
CCN(CC)c1ccc2cc(C(=O)c3cccs3)c(=O)oc2c1	239.3%	?	-12.9%	18.4µM*	-3.9%	-0.8%
Cc1ccc2[nH]c(CSc3nnc(COc4ccccc4C)n3C)cc(=O)c2c1	-23.5%	14.6µM*	-1.9%	18.4µM*	.	.
COc1ccc(-n2c(SCC(=O)NNC(=O)c3ccc(C)cc3)nnc2-c2ccncc2)cc1	?	-8.2%	6.7%	-13.3%	24.9%	14.1%
CCCN(CC(=O)Nc1cc(Cl)ccc1Cl)C(=O)c1ccc2n[nH]nc2c1	0.1%	1.3%	1.3%	3.0%	-1.5%	-6.5%
COc1ccc(-c2sc3ccc(OC)cc3c2C#Cc2cncn2C)cc1	?	?	-58.7%	?	?	?
CCCNC(=O)Nc1cc(OCC)c(N2CCOCC2)cc1OCC	-1.3%	18.4µM*	-19.5%	?	9.8%	9.3%
CCCCCC(=O)O[C@]1(C(C)=O)CC[C@H]2[C@@H]3CCC4=CC(=O)CC[C@]4(C)[C@H]3CC[C@@]21C	?	18.4µM*	-37.5%	25.9µM*	?	?
COc1ccc(Cn2c(CCC(=O)Nc3cc(C)cc(C)c3)nc3cccnc32)cc1	?	?	-36.1%	?	.	.
CSCCC(C(=O)NC(C)(C)C)n1c(-c2ccc(C)cc2)nc2ccccc21 (centres undefined)	.	?	.	?	3.5%	8.8%
CCOc1ccc(/C=N/NC(=O)c2cc3c(OC)cccc3[nH]2)cc1	0.0%	23.1µM*	-16.2%	18.4µM*	?	?
Cc1cc(=O)c(C(=O)N(C)CCc2ccccn2)c2n1-c1ccccc1SC(c1ccsc1)C2 (centres undefined)	.	3.1%	.	-6.5%[9.04 µM]	.	.
O=C1C=C(c2ccc3ccccc3c2)C[C@@H](c2ccc(Cl)cc2)C1	?	?	-10.6%	?	6.4%	11.8%
O=C1/C(=C/c2ccccc2F)SC(=S)N1CCC(=O)N1CCCCC1CCO (centres undefined)	?	14.6µM*	-18.8%	?	?	-19.1%
Cc1cc(C(=O)N2CCN(c3ccc([N+](=O)[O-])cc3)CC2)co1	-23.3%	?	-22.4%	?	-1.7%	-0.8%
CC(C)c1nn2c(=O)cc(COC(=O)c3ccc(NC(=O)C4CCCCC4)cc3)nc2s1	6.2%	20.6µM*	-0.8%	?	.	.
COc1cccc(CN(C)C(=O)c2cccc(S(=O)(=O)N3CCN(c4ccc(F)cc4)CC3)c2)c1OC	?	13µM*	-4.6%	20.6µM*	-3.3%	-1.4%
CCC(C(=O)Nc1cc(C(F)(F)F)ccc1Cl)n1nc(C)c2sc3ccccc3c2c1=O (centres undefined)	-3.3%	16.4µM*	-13.7%	23.1µM*	.	.
C[C@H](CO)N1C[C@H](C)[C@@H](CN(C)S(=O)(=O)c2cccs2)Oc2c(NS(=O)(=O)c3ccccc3)cccc2C1=O	14.6%	-10.5%	-1.6%	-17.4%	-2.4%	-0.1%
COc1cccc(N2CCN(C(=O)c3c(C)oc4ncnc(N5CCCCC5)c34)CC2)c1	?	18.4µM*	-17.0%	?	.	.
C(=N\Nc1nc(-c2ccccc2)cs1)/c1ccncc1	-0.2%	?	-7.0%	-24.4%	1.0%	-1.3%
CC(C)OCCCNC(=O)C(NC(=O)c1ccc(Cl)cc1)C(C)C (centres undefined)	-5.4%	-1.9%	3.2%	11.4%	27.3%	10.5%
SMILES	TGFb inhibitor	DT40 TDP1 no CPT	HepG2 tox	DT40 TDP1 CPT	HT1080 IDH1KD tx	HT1080-NT tox
O=S(=O)(NCc1nnc2c(C(F)(F)F)cc(Cl)cn12)c1ccccc1	1.3%	-4.5%	-1.3%	1.2%	1.2%	1.0%
O=C(CSc1nnc(-c2ccccc2F)n1CCc1ccccc1)Nc1ccc2[nH]c(=O)[nH]c2c1	-0.8%	-15.3%	-15.3%	-12.1%	-1.6%	1.9%
COc1cccc(/C=N/Nc2nc3ccccc3[nH]2)c1OC	-5.5%	-27.0%	-13.8%	7.0%	13.1%	14.1%
C=C1SC(=Nc2c(C)cc(C)cc2C)N(C(=O)c2sc3ccccc3c2Cl)C12CCCCC2	-20.3%	20.6µM*	-1.0%	?	10.1%	3.0%
CCc1ccc(CNC(=O)Cn2c(-c3cccs3)cc3cc(F)ccc32)cc1	-4.8%	?	-3.0%	?	.	.
O=C1c2ccccc2NC(c2cn[nH]c2-c2ccccc2)N1O (centres undefined)	4.2%	?	-2.1%	-4.9%	-5.3%	-2.2%
O=C(Nc1cccnc1)c1ccc(Cl)c(S(=O)(=O)N2CCc3ccccc32)c1	-30.6%	-18.1%	3.55µM*	22.3%	-0.3%	4.6%
Cc1ccc(-n2cc(CN(C)Cc3ncc[nH]3)c(-c3cccc(C)c3)n2)cc1	?	23.1µM*	-24.0%	?	18.4µM*	18.4µM*
CS(=O)(=O)N1CCN(c2ccc(NC(=O)C(c3ccccc3)c3ccccc3)cc2)CC1	-19.8%	?	-30.3%	-19.9%	-7.4%	-5.9%
O=C(COC(=O)Cn1cnc2ccccc21)Nc1cc2c(cc1Cl)C(=O)c1ccccc1C2=O	-4.4%	16.4µM*	-17.7%	20.6µM*	-9.6%	-7.5%
CCOC(=O)c1c(NC(C)=O)sc2c(OCC(O)CNC(C)(C)C)c(Br)ccc12 (centres undefined)	?	10.3µM*	11.2µM*	?	-28.2%	?
O=S(=O)(CCSc1nc2ccccc2s1)c1nc2ccccc2s1	?	3.66µM*	-96.4%	6.51µM*	20.6µM*	20.6µM*
O=C1C2CC=CCC2C(=O)N1Cc1ccccc1 (centres undefined)	1.3%	-9.7%	-17.8%	-0.2%	2.2%[9.24 µM]	-4.3%
Cc1oc2ncn(CC(C)C)c(=O)c2c1C(=O)Nc1cccc(C(F)(F)F)c1	4.5%	-1.0%	-0.8%	-10.3%	.	.
